High-throughput results: PubChem, National Center for Advancing Translational Sciences (NCATS)
Rows were chosen to be rich in hits. Some 12% of all compounds tested hit in one or more screens of this group.
Sfp inh = blocks B. subtilis Sfp PPTase activity | Biochemical Sfp PPTase activity, qHTS | Potency, µM, for the others: largest response in the series, negative = inhibition, most hits filed as inhibitors | 3.5% of 310,000 active;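 also: the enzyme is Sfp with the accession as filed and its product quenches rhodamine fluorescence; 0% = enzyme reaction without inhibitor and -100% = no enzyme wells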
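With Hepes-Na pH 7.6 buffer containing 10 mM MgCl2, Sfp (15 nM) modified BHQ-2-YbbR (12.5 uM) using rhodamine-CoA (5 uM). Two reads 30 minutes apart at 525/598 nm yielded each well's rate.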
HP1b chromo inh = blocks HP1-beta chromodomain binding to methylated histone tails; Potency, µM (top dose mostly 114 µM), inactives show at the top dose activity change, negative = inhibition, usual class: inhibitors; AlphaScreen HP1-beta / biotin-H3K9me3 peptide binding; 0.56% of 390,000 active; also: nearly all actives have a fitted effect of over 70% in size
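AlphaScreen: HP1-beta (50 nM) preformed 30 min with biotin-H3(1-18)K9me3 peptide (50 nM) in PBS pH 7.4, 0.01% Tween-20. Compound added for 30 min at RT, then streptavidin donor/nickel chelate acceptor beads (10 ug/mL) for 30 min.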
G9a block = inhibitors of human histone lysine methyltransferase G9a; Q96KQ7; G9a H3K9 monomethylation, AlphaScreen, 2 h; Potency, µM (highest dose often 102 µM), inactives show at the highest dose activity, negative = inhibition, actives largely listed as inhibitors; 8.8% of 350,000 active; AID 504332; also: % is scaled to controls: 0 for no effect and ±100 for the full control effect; nearly all actives have a fitted effect of over 75% in size
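Step 1: enzyme (final 20 nM) with compound, 15 min RT. Step 2: substrate peptide 500 nM and SAM 20 uM, 2 h RT. Step 3: anti-H3K9me1 antibody and AlphaScreen beads, 10 min, then plate read.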
BAZ2B inh = inhibitors of human BAZ2B bromodomain; Q9UIF8; AlphaScreen BAZ2B-H3K14Ac peptide displacement; Potency, µM (titrated, usually from 114 µM), for the others: at the highest dose activity change, negative = inhibition, actives largely listed as inhibitors; 4.4% of 360,000 active; AID 504333; also: % is scaled to controls: 0 for no effect and ±100 for the full control effect; nearly all actives have a fitted effect of over 60% in size
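BAZ2B 50 nM plus b-H3(5-23)K14Ac 50 nM, PBS pH 7.4/0.01% Tween-20, 30 min RT; compound added (max 110 uM), 30 min RT; streptavidin donor/Ni-chelate acceptor beads 10 ug/mL final, 20 min dark; AlphaScreen read.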
JMJD2A Tudor = inhibitors of human JMJD2A Tudor domain; O75164; AlphaScreen JMJD2A-Tudor / H3K4me3 peptide binding; Potency, µM (highest dose often 114 µM), for the others: at the highest dose activity change, negative = inhibition, hits mostly inhibitors; 4.4% of 390,000 active; also: % is scaled to controls: 0 for no effect and ±100 for the full control effect; nearly all actives have a fitted effect of over 50% in size
Target sequence (O75164 whole entry, looked up, the tested form may be a part): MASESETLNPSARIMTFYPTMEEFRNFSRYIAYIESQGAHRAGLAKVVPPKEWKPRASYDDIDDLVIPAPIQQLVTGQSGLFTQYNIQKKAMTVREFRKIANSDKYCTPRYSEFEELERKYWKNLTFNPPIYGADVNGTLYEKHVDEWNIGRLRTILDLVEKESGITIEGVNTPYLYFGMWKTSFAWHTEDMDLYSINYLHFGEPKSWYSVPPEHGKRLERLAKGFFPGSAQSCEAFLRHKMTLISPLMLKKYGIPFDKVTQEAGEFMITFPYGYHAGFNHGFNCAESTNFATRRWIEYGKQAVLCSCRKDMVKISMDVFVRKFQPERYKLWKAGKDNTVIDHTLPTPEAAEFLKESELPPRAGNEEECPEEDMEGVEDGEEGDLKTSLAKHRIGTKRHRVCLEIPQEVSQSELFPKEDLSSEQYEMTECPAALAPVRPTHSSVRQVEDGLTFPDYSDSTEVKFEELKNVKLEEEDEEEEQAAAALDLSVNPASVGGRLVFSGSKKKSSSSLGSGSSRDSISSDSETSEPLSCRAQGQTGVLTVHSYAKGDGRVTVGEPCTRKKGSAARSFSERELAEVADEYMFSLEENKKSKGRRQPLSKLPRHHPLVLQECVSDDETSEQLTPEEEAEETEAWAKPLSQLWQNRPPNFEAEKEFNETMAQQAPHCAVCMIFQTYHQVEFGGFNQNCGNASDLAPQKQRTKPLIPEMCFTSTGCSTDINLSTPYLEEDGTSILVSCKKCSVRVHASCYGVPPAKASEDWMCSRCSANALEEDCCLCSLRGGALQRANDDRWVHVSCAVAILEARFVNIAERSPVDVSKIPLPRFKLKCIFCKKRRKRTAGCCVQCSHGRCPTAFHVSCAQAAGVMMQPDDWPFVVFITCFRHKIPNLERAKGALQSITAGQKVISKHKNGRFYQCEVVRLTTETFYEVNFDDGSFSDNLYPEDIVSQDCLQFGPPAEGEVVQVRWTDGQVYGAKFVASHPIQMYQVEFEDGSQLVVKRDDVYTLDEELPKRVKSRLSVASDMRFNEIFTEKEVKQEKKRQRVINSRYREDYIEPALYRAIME
L3MBTL1 block = inhibitors of human L3MBTL1; Q9Y468; AlphaScreen L3MBTL1–H3K9me1 peptide binding; Potency, µM (highest dose often 57.1 µM), for inactives: top-dose activity, negative = inhibition, most hits filed as inhibitors; 0.66% of 230,000 active; also: % is scaled to controls: 0 for no effect and ±100 for the full control effect; nearly all actives have a fitted effect of over 60% in size
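L3MBTL1 50 nM + b-AHA-H3(1-15)K9me1 75 nM, 30 min RT; compound added, 30 min RT; streptavidin donor/Ni-chelate acceptor beads 10 ug/mL each final, 30 min RT dark; AlphaScreen read.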
* marks the source's active call; other numbers are inactive results; ? = inconclusive; · = not tested or not shown; [ ] = remark or other dose. Calls follow the shape of the dose curve; as a rule, active = well fitted curve in the direction sought with a large enough effect; inconclusive = small, poorly fitted or top-dose-only effect, or another doubt; inactive = no such curve, though single readings can be large; an effect the other way counts as inactive or inconclusive. Potency is read from the fitted curve at half-maximal effect.

SMILES	Sfp inh	HP1b chromo inh	G9a block	BAZ2B inh	JMJD2A Tudor	L3MBTL1 block
COc1ccc(O)c(/C=N/NC(=O)c2c(C)nnn2-c2nonc2N)c1	-17%	17%	79µM*	?	?	·
Clc1cccc(-c2nc3ccccn3c2Nc2ccc3c(c2)OCCO3)c1	·	?	?	11µM*	22µM*	·
CC12CN3CC(C)(CN(C1)C3c1ccc3ccccc3c1O)C2=O (stereo not given)	-12%	32%	1.6µM*	-10%	?	1%
Cc1c(NC(=S)/C=C2\N(C)c3ccccc3C2(C)C)c(=O)n(-c2ccccc2)n1C	50µM*	?	32µM*	?	-26%	-6%
CCOC(=O)C1CCN(CC(O)COCc2ccc(Cl)cc2)CC1 (stereo not given)	10%	33%	22%	-5%	11%	·
O=C(CCc1ccccc1)NC1CCCc2ccccc21 (stereo not given)	-10%	34%	11%	2%	-14%	·
COc1cccc(C(=O)NCCS(=O)(=O)N2CCCCC2)c1	·	22%	11µM*	12%	-3%	-4%
O=C(NNC(=O)c1ccccc1F)c1ccc2nc[nH]c2c1	18%	33%	15%	?	-14%	·
COc1cc(NS(=O)(=O)c2cc(NC(C)=O)ccc2OC)c(OC)cc1NC(=O)c1ccccc1	·	-7%	·	·	-31%	·
O=C(NCc1ccccn1)C1(C(F)(F)F)CC(CCCO)CCCO1 (stereo not given)	17%	24%	·	·	-6%	·
CNc1cc(OC)c(C(=O)N[C@@H]2CCN(Cc3ccccc3)[C@H]2C)cc1Cl	-15%	·	2%[12.7 µM]	·	·	·
Cc1cc(NC(=O)CN2CCc3ccccc3C2)nc2c1c(=O)oc1ccccc12	-8%	39%	28µM*	-5%	-22%	1%
CCC(=O)Nc1nnc(SCC(=O)Nc2cccc(Cl)c2)s1	24%	28%	·	-11%	-3%	·
Nc1nc(Nc2ccc(Cl)cc2)nc(NCCO)c1[N+](=O)[O-]	10%	14%	50µM*	?	-1%	·
Cc1cccc(NC(=O)CNC(=O)Cn2cc(C(F)(F)F)cc(Cl)c2=O)c1C	·	46%	?	9%	-18%	4%
Cc1oc(-c2cccs2)nc1CNC[C@H]1O[C@@H](n2cnc3c(N)ncnc32)[C@H](O)[C@@H]1O	·	59%	·	·	-5%	-1%
COc1ccc2nc(/C=N/NC(=O)[C@@H]3CCCN3C(=O)OC(C)(C)C)ccc2c1	89µM*	20%	-141%[59 µM]	-13%	4%	50%
CC(Sc1nnc2n1CCCCC2)C(=O)Nc1ccc(S(N)(=O)=O)cc1 (stereo not given)	·	9%	45µM*	5%	-11%	-8%
COc1ccccc1NS(=O)(=O)c1cc(N)ccc1N1CCOCC1	·	?	·	·	-31%	-4%
CSc1cccc(NC(=O)CN(C)S(=O)(=O)c2ccc3c(c2)n(C)c(=O)c(=O)n3C)c1	·	34%	1µM*	-19%	-15%	·
CCOc1cc(/C=C2\NC(=S)N(C)C2=O)ccc1OCc1ccc(C(=O)O)cc1	-1%	25%	?	71µM*	?	·
Cc1csc2nc(COC(=O)c3cccc(NC(=O)c4cccc(Cl)c4)c3)cc(=O)n12	·	26%	11%[59 µM]	-3%	-23%	·
COc1ccc(-c2cc(C(F)(F)F)nc(SCC(=O)NCC(C)C)n2)cc1OC	·	52%	15%[59 µM]	1%	2%	·
O=C(Nc1nc(-c2ccc(F)cc2)cs1)c1cccc(N2C(=O)CCC2=O)c1	2%	16%	-1%	-24%	-15%	·
Cc1ccc(C(=O)NC(c2ccccc2)C(Cl)Cl)cc1 (stereo not given)	-9%	46%	50µM*	-1%	5%	8%
SMILES	Sfp inh	HP1b chromo inh	G9a block	BAZ2B inh	JMJD2A Tudor	L3MBTL1 block
CCOC(=O)C(Cc1c[nH]c2ccccc12)NC(=O)COc1ccc(Cl)c(C)c1 (stereo not given)	·	-5%	-33%[59 µM]	-26%	?	·
COc1cc(NC(=O)CCCN2C(=O)CCn3nc(-c4cn(C)c5ccccc45)cc32)cc(OC)c1	·	19%[57 µM]	-9%[59 µM]	-31%	-33%	·
C/C(=N/NC(=O)Cc1cccs1)c1ccco1	9%	?	5%[59 µM]	-2%	?	0%
CC(C)(C)c1csc(NNC(=O)c2ccc(Cl)cc2)n1	45µM*	10%	40µM*	-16%	-25%	·
CC(=O)NCCNc1ncncc1-c1ccc(N(C)C)cc1	?	·	9%[0.501 µM]	·	·	·
C=CCOC(=O)NC(c1ccc(F)c(F)c1)C(C(C)=O)C(=O)OC (stereo not given)	-27%	·	·	·	·	·
S=C(NN=C(C1CC1)C1CC1)Nc1ccccc1	20µM*	-10%	5.6µM*	-6%	50µM*	-4%
COC1=C/C(=C/c2c(O)c(C#N)c3ccccn23)C=CC1=O	?	?	?	50µM*	22µM*	-23%
CCN(CC)c1ccc(NC(=O)COc2ccccc2C#N)cc1S(=O)(=O)Nc1ccc(OC)cc1	-16%	-13%	?	-5%	-26%	-11%
COc1ccc(N2CCN(S(=O)(=O)c3c(C)[nH]c(C)c3C(=O)N3CCCC3)CC2)cc1	11%	43%	-6%	-35%	-20%	·
COc1ccccc1N1CCN(C(=O)Cn2ncc3c2-c2cc(C)ccc2OC3)CC1	·	12%	0%[59 µM]	-19%	-20%	·
Cc1cccc(Nc2nc(Nc3cccc(C)c3)nc(N3CCOCC3)n2)c1	·	9%	-36%[59 µM]	-19%	-20%	·
CC1OC(OCC2OC(Oc3c(-c4ccc(O)cc4)oc4cc(O)cc(O)c4c3=O)C(O)C(O)C2O)C(O)C(O)C1O (stereo not given)	11%	-2%	·	?	?	14µM*
CC(C(=O)Nc1ccccc1C(F)(F)F)n1nnc2sc3c(c2c1=O)CCCC3 (stereo not given)	·	-3%	14µM*	-17%	-20%	·
CCn1c(CCc2nc3ccccc3[nH]2)n[nH]c1=S	3%	12%	?	-15%	4µM*	·
COc1ccccc1CNC(=O)Cn1ncn2c(cc3sccc32)c1=O	·	5%	7%[59 µM]	4%	-8%	·
Cc1ccc(NC(=O)CN2C(=O)c3ccccc3Sc3ncccc32)c(C)c1	·	1%	-41%[59 µM]	-23%	-21%	·
O=S(=O)(Nc1cccc(S(=O)(=O)N2CCCC2)c1)c1cccs1	·	25%	·	·	-13%	-6%
CSc1nc2c(c(=O)[nH]c(=O)n2C)n1CCCc1ccccc1	4%	31%	71µM*	-2%	-5%	·
O=C1OC(c2ccccc2)=N/C1=C\C=C\c1ccco1	40µM*	-17%	·	?	?	?
